Laboratory results reported in the supplement of paper PMC6992640.

These compounds were tested on WHIM30 (cells of a triple-negative basal-like breast cancer xenograft) (assay: cell viability of combination (% of vehicle); higher = less cytotoxic). Settings: 1 µM; 72 h; partner dose: 10 nM.
Method: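 PDX cells were treated for 72 h with each drug at 1 µM plus carfilzomib (10 nM; 100 nM for WHIM2). Luciferase viability is expressed as percent of vehicle.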

| SMILES | cell viability of combination |
| --- | --- |
| Cl.Fc1ccc(C2CCNCC2COc2ccc3c(c2)OCO3)cc1 (stereo not given) [Paroxetine HCl] + CC(C)C[C@H](NC(=O)[C@H](CCc1ccccc1)NC(=O)CN1CCOCC1)C(=O)N[C@@H](Cc1ccccc1)C(=O)N[C@@H](CC(C)C)C(=O)[C@@]1(C)CO1 [Carfilzomib] | 12.9 |
| CC(C)(C)Cn1c(N)nc2ccc(-c3[nH]c(C(C)(C)C)nc3-c3ccc(F)cc3)nc21.CS(=O)(=O)O.CS(=O)(=O)O + CC(C)C[C@H](NC(=O)[C@H](CCc1ccccc1)NC(=O)CN1CCOCC1)C(=O)N[C@@H](Cc1ccccc1)C(=O)N[C@@H](CC(C)C)C(=O)[C@@]1(C)CO1 [Carfilzomib] | 14.4 |
| [O-]n1ccccc1=S.[O-]n1ccccc1=S.[Zn+2] [Zinc Pyrithione] + CC(C)C[C@H](NC(=O)[C@H](CCc1ccccc1)NC(=O)CN1CCOCC1)C(=O)N[C@@H](Cc1ccccc1)C(=O)N[C@@H](CC(C)C)C(=O)[C@@]1(C)CO1 [Carfilzomib] | 13.4 |
| COc1cccc2c1C(=O)c1c(O)c3c(c(O)c1C2=O)CC(O)(C(=O)CO)CC3OC1CC(N)C(O)C(C)O1 (stereo not given) [Doxorubicin] + CC(C)C[C@H](NC(=O)[C@H](CCc1ccccc1)NC(=O)CN1CCOCC1)C(=O)N[C@@H](Cc1ccccc1)C(=O)N[C@@H](CC(C)C)C(=O)[C@@]1(C)CO1 [Carfilzomib] | 8.32 |
| Nc1c(CC(=O)[O-])cccc1C(=O)c1ccccc1.O.[Na+] [Amfenac Sodium Monohydrate] + CC(C)C[C@H](NC(=O)[C@H](CCc1ccccc1)NC(=O)CN1CCOCC1)C(=O)N[C@@H](Cc1ccccc1)C(=O)N[C@@H](CC(C)C)C(=O)[C@@]1(C)CO1 [Carfilzomib] | 23.7 |
| COc1cccc2c1C(=O)c1c(O)c3c(c(O)c1C2=O)CC(O)(C(=O)CO)CC3OC1CC(N)C(O)C(C)O1.Cl (stereo not given) [Epirubicin HCl] + CC(C)C[C@H](NC(=O)[C@H](CCc1ccccc1)NC(=O)CN1CCOCC1)C(=O)N[C@@H](Cc1ccccc1)C(=O)N[C@@H](CC(C)C)C(=O)[C@@]1(C)CO1 [Carfilzomib] | 5.02 |
| CC(Oc1cc(-c2cnn(C3CCNCC3)c2)cnc1N)c1c(Cl)ccc(F)c1Cl [(R)-Crizotinib] + CC(C)C[C@H](NC(=O)[C@H](CCc1ccccc1)NC(=O)CN1CCOCC1)C(=O)N[C@@H](Cc1ccccc1)C(=O)N[C@@H](CC(C)C)C(=O)[C@@]1(C)CO1 [Carfilzomib] | 27.4 |
| COC1=C(OC)C(=O)C(CCCCCCCCCCO)=C(C)C1=O [Idebenone] + CC(C)C[C@H](NC(=O)[C@H](CCc1ccccc1)NC(=O)CN1CCOCC1)C(=O)N[C@@H](Cc1ccccc1)C(=O)N[C@@H](CC(C)C)C(=O)[C@@]1(C)CO1 [Carfilzomib] | 17.5 |
| O=C1C=CC=CC1=C1NC(=C2C=CC=CC2=O)N(c2ccc(C(=O)O)cc2)N1 [Deferasirox] + CC(C)C[C@H](NC(=O)[C@H](CCc1ccccc1)NC(=O)CN1CCOCC1)C(=O)N[C@@H](Cc1ccccc1)C(=O)N[C@@H](CC(C)C)C(=O)[C@@]1(C)CO1 [Carfilzomib] | 23.7 |
| CC(C)CC(NC(=O)C(CCc1ccccc1)NC(=O)CN1CCOCC1)C(=O)NC(Cc1ccccc1)C(=O)NC(CC(C)C)C(=O)C1(C)CO1 (stereo not given) [Carfilzomib (PR-171)] + CC(C)C[C@H](NC(=O)[C@H](CCc1ccccc1)NC(=O)CN1CCOCC1)C(=O)N[C@@H](Cc1ccccc1)C(=O)N[C@@H](CC(C)C)C(=O)[C@@]1(C)CO1 [Carfilzomib] | 9.47 |
| CC(C)Nc1cc(-c2c[nH]c(C(=O)NC(CO)c3cccc(Cl)c3)c2)c(Cl)cn1 (stereo not given) + CC(C)C[C@H](NC(=O)[C@H](CCc1ccccc1)NC(=O)CN1CCOCC1)C(=O)N[C@@H](Cc1ccccc1)C(=O)N[C@@H](CC(C)C)C(=O)[C@@]1(C)CO1 [Carfilzomib] | 21.7 |
| Cl.Cl.Fc1ccc(C(c2ccc(F)cc2)N2CCN(CC=Cc3ccccc3)CC2)cc1 [Flunarizine 2HCl] + CC(C)C[C@H](NC(=O)[C@H](CCc1ccccc1)NC(=O)CN1CCOCC1)C(=O)N[C@@H](Cc1ccccc1)C(=O)N[C@@H](CC(C)C)C(=O)[C@@]1(C)CO1 [Carfilzomib] | 15 |
| CC(C)COc1ccc(CNC(=O)N(Cc2ccc(F)cc2)C2CCN(C)CC2)cc1 [Pimavanserin] + CC(C)C[C@H](NC(=O)[C@H](CCc1ccccc1)NC(=O)CN1CCOCC1)C(=O)N[C@@H](Cc1ccccc1)C(=O)N[C@@H](CC(C)C)C(=O)[C@@]1(C)CO1 [Carfilzomib] | 15.8 |
| COc1ccccc1OCCNCC(O)COc1cccc2[nH]c3ccccc3c12 (stereo not given) [Carvedilol] + CC(C)C[C@H](NC(=O)[C@H](CCc1ccccc1)NC(=O)CN1CCOCC1)C(=O)N[C@@H](Cc1ccccc1)C(=O)N[C@@H](CC(C)C)C(=O)[C@@]1(C)CO1 [Carfilzomib] | 20.7 |
| CC(C)C1=CC(=C2NNC(=O)N2c2ccc3c(ccn3C)c2)C(=O)C=C1O [Ganetespib (STA-9090)] + CC(C)C[C@H](NC(=O)[C@H](CCc1ccccc1)NC(=O)CN1CCOCC1)C(=O)N[C@@H](Cc1ccccc1)C(=O)N[C@@H](CC(C)C)C(=O)[C@@]1(C)CO1 [Carfilzomib] | 23.7 |
| Clc1ccc(COC(Cn2ccnc2)c2ccc(Cl)cc2Cl)c(Cl)c1.O=[N+]([O-])O (stereo not given) [Miconazole Nitrate] + CC(C)C[C@H](NC(=O)[C@H](CCc1ccccc1)NC(=O)CN1CCOCC1)C(=O)N[C@@H](Cc1ccccc1)C(=O)N[C@@H](CC(C)C)C(=O)[C@@]1(C)CO1 [Carfilzomib] | 14 |
| CCCCCOc1ccc(-c2ccc(-c3ccc(C(=O)N[C@H]4C[C@@H](O)[C@@H](O)NC(=O)[C@@H]5[C@@H](O)[C@@H](C)CN5C(=O)[C@H]([C@@H](C)O)NC(=O)[C@H]([C@H](O)[C@@H](O)c5ccc(O)cc5)NC(=O)[C@@H]5C[C@@H](O)CN5C(=O)[C@H]([C@@H](C)O)NC4=O)cc3)cc2)cc1 [Anidulafungin] + CC(C)C[C@H](NC(=O)[C@H](CCc1ccccc1)NC(=O)CN1CCOCC1)C(=O)N[C@@H](Cc1ccccc1)C(=O)N[C@@H](CC(C)C)C(=O)[C@@]1(C)CO1 [Carfilzomib] | 16.7 |
| CCN(CC)CCNC(=O)c1c(C)[nH]c(C=C2C(=O)Nc3ccc(F)cc32)c1C [Sunitinib] + CC(C)C[C@H](NC(=O)[C@H](CCc1ccccc1)NC(=O)CN1CCOCC1)C(=O)N[C@@H](Cc1ccccc1)C(=O)N[C@@H](CC(C)C)C(=O)[C@@]1(C)CO1 [Carfilzomib] | 33.2 |
| C#Cc1cccc(Nc2ncnc3cc(OCCOC)c(OCCOC)cc23)c1 [Erlotinib] + CC(C)C[C@H](NC(=O)[C@H](CCc1ccccc1)NC(=O)CN1CCOCC1)C(=O)N[C@@H](Cc1ccccc1)C(=O)N[C@@H](CC(C)C)C(=O)[C@@]1(C)CO1 [Carfilzomib] | 27.4 |
| Clc1ccc(C(Cn2ccnc2)OCc2ccsc2Cl)c(Cl)c1 (stereo not given) [Tioconazole] + CC(C)C[C@H](NC(=O)[C@H](CCc1ccccc1)NC(=O)CN1CCOCC1)C(=O)N[C@@H](Cc1ccccc1)C(=O)N[C@@H](CC(C)C)C(=O)[C@@]1(C)CO1 [Carfilzomib] | 16.9 |
